Several values for one entry are separate records, joined by “and”; a condition that tells them apart may be missing. Equal values may be shown once. The panel holds about 83,000 compounds, 20% with a hit somewhere; the sample as a whole holds those more often.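 Growth was measured after 48 h exposure to one concentration of compound in 96-well plates. Values under 10 count as active.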 Activity calls are given as the source filed them.
Tests used:
Test in all cases: NCI-60 one-dose screen, 48 h (100 = growth as untreated, 0 = no growth, -100 = all killed)
Settings in all cases: 10 µM unless noted
DU-145 prostate = test system: DU-145 prostate
K-562 leukemia = test system: K-562 leukemia
MALME-3M melanoma = test system: MALME-3M melanoma
MDA-MB-231 breast = test system: MDA-MB-231 breast
RXF 393 renal = test system: RXF 393 renal
SF-268 CNS = test system: SF-268 CNS
SF-295 CNS = test system: SF-295 CNS
SF-539 CNS = test system: SF-539 CNS
UACC-257 melanoma = test system: UACC-257 melanoma
M14 melanoma = test system: M14 melanoma

SMILES	growth (DU-145 prostate)	growth (K-562 leukemia)	growth (MALME-3M melanoma)	growth (MDA-MB-231 breast)	growth (RXF 393 renal)	growth (SF-268 CNS)	growth (SF-295 CNS)	growth (SF-539 CNS)	growth (UACC-257 melanoma)	growth (M14 melanoma)
NC(N)=N/N=C/c1ccc([N+](=O)[O-])o1	91.5% (inactive)	94.6% (inactive)	68.1% (inactive)	105% (inactive)	95.7% (inactive)	90.3% (inactive)	93.4% (inactive)	104% (inactive)	67.1% (inactive)	99.1% (inactive)
CC(C)(C)c1ccc(O)c(C2CCCCC2)c1	102% (inactive)	89.8% (inactive)	115% (inactive)	106% (inactive)	90.9% (inactive)	99.4% (inactive)	130% (inactive)	121% (inactive)	86.6% (inactive)	122% (inactive)
CC(C)c1ccc2nc3ccc(C(=O)NCCN4CCN(c5ccccc5)CC4)cn3c(=O)c2c1	80% (inactive)	45.1% (inactive)	48.3% (inactive)	59.3% (inactive)	3.14% (active)	72.9% (inactive)	23.1% (inactive)	40.8% (inactive)	60.2% (inactive)	63.8% (inactive)
O=C1OCc2cccc3cccc1c23	107% (inactive)	103% (inactive)	107% (inactive)	111% (inactive)	102% (inactive)	103% (inactive)	102% (inactive)	98.4% (inactive)	94.3% (inactive)	103% (inactive)
CCC(CCCN(CC)CCc1ccccc1)OC(=O)c1cc(OC)c(OC)c(OC)c1 (stereo not given)	104% (inactive)	76.4% (inactive)	98.9% (inactive)	78.8% (inactive)	89.7% (inactive)	82.7% (inactive)	90.1% (inactive)	93.1% (inactive)	85.4% (inactive)	90.1% (inactive)
CC(=O)Nc1cccc2cc(O)ccc12	118% (inactive) and 110% (inactive) and 111% (inactive)	108% (inactive) and 113% (inactive) and 99.7% (inactive)	101% (inactive) and 127% (inactive) and 98.3% (inactive)	102% (inactive) and 95.1% (inactive) and 95.8% (inactive)	123% (inactive) and 98% (inactive) and 105% (inactive)	111% (inactive) and 94.6% (inactive) and 99.6% (inactive)	84.7% (inactive) and 130% (inactive) and 99% (inactive)	96.4% (inactive) and 96.8% (inactive) and 98.5% (inactive)	123% (inactive) and 103% (inactive) and 90.3% (inactive)	91.7% (inactive) and 98.2% (inactive)
N#CSCc1ccc(CSC#N)c(Cl)c1	42.5% (inactive)	33.8% (inactive)	54.3% (inactive)	52.5% (inactive)	72.2% (inactive)	65.8% (inactive)	102% (inactive)	58.8% (inactive)	67.6% (inactive)	50.7% (inactive)
N#CSCc1ccc(Cl)c(CSC#N)c1	16.4% (inactive)	15.2% (inactive)	63.7% (inactive)	45.4% (inactive)	5.61% (active)	36.4% (inactive)	70.7% (inactive)	15.2% (inactive)	83.1% (inactive)	9.39% (active)
O=C1c2cccnc2-c2nccc3c2c1nc1cc(Br)ccc13	-88.9% (active) and -99.9% (active)	-87.4% (active) and -25.6% (active)	8.18% (active)	-9.52% (active) and -58% (active)	-51.7% (active) and -90.9% (active)	-1.91% (active) and -63.6% (active)	0% (active) and -84.3% (active)	-87.2% (active) and -90.5% (active)	-78.4% (active) and -83.7% (active)	-77.1% (active)
Oc1c(Cl)cc(Cl)c2cccnc12	85.5% (inactive) and 71.2% (inactive)	24.4% (inactive) and 29% (inactive)	74.1% (inactive) and 91.3% (inactive)	95.1% (inactive) and 48.3% (inactive)	67.1% (inactive)	66.4% (inactive) and 54% (inactive)	30.3% (inactive) and 12.3% (inactive)	68.7% (inactive) and 34.3% (inactive)	82.4% (inactive)	63.7% (inactive) and 53% (inactive)
COc1cc(/C=C/C(C)=O)ccc1O	105% (inactive) and 101% (inactive)	105% (inactive) and 98.2% (inactive)	90.6% (inactive) and 137% (inactive)	96.4% (inactive) and 111% (inactive)	100% (inactive) and 121% (inactive)	90.3% (inactive) and 99% (inactive)	107% (inactive) and 114% (inactive)	86.1% (inactive) and 93.9% (inactive)	106% (inactive) and 109% (inactive)	99.7% (inactive) and 101% (inactive)
Cc1ccc2nc(-[n+]3cc4ccccc4cc3C)ccc2c1	53.6% (inactive)	39.1% (inactive)	44.2% (inactive)	54.8% (inactive)	91.2% (inactive)	39.5% (inactive)	33.3% (inactive)	43.8% (inactive)	11.4% (inactive)	43.1% (inactive)
CCCCCCCCCCCCCCCC[N+](C)(CCO)Cc1cnc[nH]1 (stereo not given)	-32% (active)	-61.6% (active)	-3.54% (active)	-54.9% (active)	-44.7% (active)	-66.1% (active)	-31.7% (active)	-54.3% (active)	-34.5% (active)	-41.9% (active)
NC1=CC(=O)c2ccccc2C1=O	63.8% (inactive)	92.6% (inactive)	38.8% (inactive)	82.1% (inactive)	100% (inactive)	95.6% (inactive)	69% (inactive)	106% (inactive)	69% (inactive)	83% (inactive)
O=C(O)c1ccc2c3c(ncnc13)-c1ccccc1C2=O	-100% (active)	74.5% (inactive)	-68.6% (active)	89.6% (inactive)	73.5% (inactive)	90% (inactive)	62.3% (inactive)	63.1% (inactive)	37.8% (inactive)	-59% (active)
CCN(CC)CCOc1ccc(-c2nc3cc(Cl)ccc3s2)cc1	12% (inactive)	-99.1% (active)	28.7% (inactive)	-44.8% (active)	29.8% (inactive)	16.5% (inactive)	-71.5% (active)	-15.5% (active)	-36.2% (active)	-75.4% (active)
C1=C(c2ccccc2)C(c2ccc(OCCN3CCCCC3)cc2)Oc2ccccc21 (stereo not given)	77.1% (inactive)	10.8% (inactive)	2.37% (active)	48.4% (inactive)	20.4% (inactive)	62.2% (inactive)	52.7% (inactive)	71.8% (inactive)	-40.6% (active)	-58% (active)
Oc1c(Br)c(Br)c(O)c(Br)c1Br	112% (inactive)	7.81% (active)	56.5% (inactive)	116% (inactive)	12.5% (inactive)	108% (inactive)	107% (inactive)	119% (inactive)	117% (inactive)	110% (inactive)
Nc1nc(N)c2c(ccc3c2ccn3Cc2cccc([N+](=O)[O-])c2)n1	-97% (active)	31.8% (inactive)	-82.7% (active)	-87.9% (active)	-83.6% (active)	-78% (active)	-93.3% (active)	-96.7% (active)	-78.9% (active)	-83.2% (active)
Nc1nc(N)c2nc(CNc3ccc(C(=O)NC(CCC(=O)O)C(=O)O)cc3)cnc2n1 (stereo not given)	28.2% (inactive) and 21.8% (inactive)	18.7% (inactive) and 32% (inactive)	47.8% (inactive) and 48.3% (inactive)	78.1% (inactive) and 60.1% (inactive)	48% (inactive) and 76.4% (inactive)	26.6% (inactive) and 27.3% (inactive)	26% (inactive) and 12.9% (inactive)	21.3% (inactive) and 18.4% (inactive)	57.8% (inactive) and 52.2% (inactive)	10.8% (inactive) and 9.2% (active)
Oc1ccc(/C=N/NC(=S)Nc2ccccc2)nc1	12.3% (inactive)	14.1% (inactive)	14.4% (inactive)	49.3% (inactive)	3.06% (active)	18.7% (inactive)	25.3% (inactive)	1.01% (active)	4.98% (active)	-34.8% (active)
O=C1C=CC(=O)N1C1c2ccccc2-c2ccccc21	103% (inactive)	18.5% (inactive)	90.1% (inactive)	97.9% (inactive)	80.5% (inactive)	102% (inactive)	99.5% (inactive)	98.3% (inactive)	85.7% (inactive)	96.5% (inactive)
O=C1c2ccccc2C(=O)N1c1ccccc1	109% (inactive)	106% (inactive)	105% (inactive)	89.7% (inactive)	112% (inactive)	108% (inactive)	94.9% (inactive)	103% (inactive)	101% (inactive)	106% (inactive)
O=C(/C=C\c1cc(Br)ccc1O)/C=C/c1cc(Br)ccc1O	2.79% (active)	5.64% (active)	-5.41% (active)	0.442% (active)	-49.4% (active)	-17.9% (active)	-1.61% (active)	-49.1% (active)	-16.7% (active)	-51.7% (active)

Source: PubChem BioAssay (NCI)
